Experiment [1] can be described thus: qHTS assay for small molecule agonists of the p53 signaling pathway (AID 651631; calls by dose curve; note: nearly all actives have a fitted effect of over 15% in size; note: potency is the fitted concentration of half-maximal effect). In short, it runs like this:
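HCT-116 p53RE-bla reporter line, 16 h compound treatment at 37 °C, then fluorescence after 2 h with B/G FRET substrate.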

Experiment [2] is described as follows: qHTS assay for small molecules that induce genotoxicity in human embryonic kidney cells expressing luciferase-tagged ATAD5 (AID 651632). Note: nearly all actives have a fitted effect of over 15% in size. Note: potency is the fitted concentration of half-maximal effect. The essentials: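 Reporter cells (HEK293T) express luciferase-tagged ATAD5, a protein that accumulates after DNA damage. Treat 16 hr at 37C/5% CO2, add Amplite, wait 30 min at RT, and read luminescence.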
Experiment [3] is described as follows: qHTS assay for small molecule agonists of the p53 signaling pathway - cell viability (AID 651633; calls by dose curve; note: nearly all actives have a fitted effect of over 30% in size; note: potency is the fitted concentration of half-maximal effect). The essentials:
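Viability counter-read: CellTiter-Glo luminescence (30 min, room temperature) in the same p53RE-bla plates. These plates had been exposed to compounds for 16 h at 37 C.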

Experiment [4] in a line: qHTS assay for small molecules that induce genotoxicity in human embryonic kidney cells expressing luciferase-tagged ATAD5 - cell viability (AID 651634; calls by dose curve; note: nearly all actives have a fitted effect of over 25% in size; note: potency is the fitted concentration of half-maximal effect). The essentials: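 Seeding of 2,000 HEK293T ATAD5-luciferase cells per well preceded pin-tool compound transfer. Plates sat 15.5 hr at 37C under 5% CO2, then fluorescence was read after 30 min with CellTiter-Fluor.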
Experiment [5] is described as follows: qHTS assay for small molecule disruptors of the mitochondrial membrane potential - cell viability (AID 720634; calls by dose curve;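 note: human HepG2 liver cancer cells; series mostly up to about 83 µM; nearly all actives have a fitted effect of over 20% in size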). In short, it runs like this: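 Measuring cytotoxicity alongside mitochondrial potential, the screen quantified ATP by luminescence in HepG2 cells after 1 hr compound incubation and a 30 min room-temperature CellTiter-Glo step.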
A short description of experiment [6]: qHTS assay for small molecule disruptors of the mitochondrial membrane potential (AID 720635). Note: potency is the fitted concentration of half-maximal effect. In short, it runs like this: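 Mitochondrial membrane potential tracked with Mito-MPS dye, red aggregates (ex 540/em 590 nm) against green monomers (ex 490/em 535 nm). Compound treatment 1 hr at 37C, dye 30 min in HepG2.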
A short description of experiment [7]: qHTS assay to test for compound auto fluorescence at 460 nm (blue) in HEK293 cells (AID 720678). In short, it runs like this: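 Cells were seeded and left to adhere for 4-5 hr at 37C. Compounds were then pin-transferred. After an overnight incubation at 37C under 5% CO2, intrinsic fluorescence at 405/460 nm was measured and referenced to triamterene.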
Experiment [8] can be described thus: qHTS assay to test for compound auto fluorescence at 590 nm (red) in HEK293 cells (AID 720679). In short, it runs like this:
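Each well held 2,000 HEK293 cells in medium containing 10% dialyzed FBS. Following 4-5 hr attachment at 37C, 23 nL test compound or DMSO was added; plates sat overnight, and red fluorescence (540/590nm) was recorded.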

The nature of experiment [9]: qHTS assay to test for compound auto fluorescence at 535 nm (green) in HepG2 cells (AID 720675).
The nature of experiment [10]: qHTS assay to test for compound auto fluorescence at 590 nm (red) in HepG2 cells (AID 720674). In short, it runs like this:
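1 hr compound incubation on HepG2 cells, 37 C, 5% CO2; plate read ex 540 nm / em 590 nm; intensities reported as Rose Bengal sodium equivalents.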

“And” between values parts separate entries of the source, which are not always exact repeats. Identical values can stand only once. Results filed as inconclusive are left out. A structure can be active in one record and inactive in another. The source made the active and inactive calls. Unless noted, calls come from the whole dose curve; as a rule, active = well fitted curve in the direction sought with a large enough effect in the repeat runs; inconclusive = weak or mixed curves; inactive = no such curve, though single readings can be large; an effect the other way counts as inactive or inconclusive.

Consider `C[S+](C)CCC(N)C(=O)O` (stereo unspecified), for which the Potency entry in experiment [1], in experiment [2], in experiment [3], in experiment [4], in [5] and in experiment [6] was “inactive” throughout. For the same molecule, the Potency result in experiment [7] was “inactive”. For the same molecule, in experiment [8], the call was inactive.
With `CS(=O)(=O)c1ccc([C@@H](O)[C@@H](COC(=O)CN)NC(=O)C(Cl)Cl)cc1`, the Potency entry in experiment [1], in experiment [2], in experiment [3], in experiment [4], in [5] and in [6] was “inactive” each time. For the same molecule, in experiment [9], the Potency entry is “inactive”. The result in [8] was inactive.
As to `Cc1cc(Br)ccc1NC(=O)CCl`, the Potency in experiment [1] was 8.63 µM (active); in experiment [3], 43.3 µM (active); in experiment [4], 54.5 µM (active). Moreover, the Potency result in [2], in [5], in experiment [9] and in experiment [7] was “inactive” each time. The call in experiment [10] and in experiment [8] was inactive.
Turning to `N[C@@H](Cc1cnc[nH]1)C(=O)O`, the Potency entry in [1], in experiment [2], in experiment [3], in [4], in [5] and in [9] was “inactive” throughout. In experiment [7], the Potency result is “inactive”. Moreover, the result in experiment [10] and in experiment [8] was inactive.
On to `NC(=O)c1cc[n+](CC2=C(C(=O)O)N3C(=O)[C@@H](NC(=O)C(c4ccccc4)S(=O)(=O)[O-])[C@H]3SC2)cc1` (stereo partly specified), for which the Potency result in [1], in experiment [2], in experiment [3], in experiment [4], in experiment [5] and in experiment [6] was “inactive” each time. Further, the Potency entry in experiment [9] and in [7] was “inactive” each time. In addition, the molecule was called inactive in [8].
In the case of `NCC[C@H](O)C(=O)N[C@@H]1C[C@H](N)[C@@H](O[C@H]2O[C@H](CN)CC[C@H]2N)[C@H](O)[C@H]1O[C@H]1O[C@H](CO)[C@@H](O)[C@H](N)[C@H]1O`, the Potency entry in experiment [1], in experiment [2], in experiment [3], in experiment [4], in experiment [5] and in experiment [6] was “inactive” in each case. For the same molecule, the Potency result in [9] and in [7] was “inactive” in each case. Also, the molecule was called inactive in experiment [8].
For `NCCO/C=C/[C@H](N)C(=O)O`, the Potency entry in experiment [1], in experiment [2], in [3], in [4], in experiment [6] and in experiment [9] was “inactive” each time. In addition, in experiment [7], the Potency entry was “inactive”. Also, the result in experiment [10] and in experiment [8] was inactive.
Regarding `C1CCc2nnnn2CC1`, the Potency result in experiment [1], in [2], in experiment [3], in experiment [4], in [6] and in [9] was “inactive” in each case. In experiment [7], the Potency entry was “inactive”. In addition, the molecule was classed as inactive in experiment [10] and in experiment [8].
With `NC(=O)CC[C@@H]1NC(=O)[C@H](Cc2ccccc2)NC(=O)[C@H](Cc2ccc(O)cc2)NC(=O)[C@@H](N)CSSC[C@@H](C(=O)N2CCC[C@H]2C(=O)N[C@@H](CCCN=C(N)N)C(=O)NCC(N)=O)NC(=O)[C@H](CC(N)=O)NC1=O`, the Potency entry in [1], in experiment [2], in experiment [3], in experiment [4], in experiment [5] and in experiment [6] was “inactive” each time. The Potency entry in [9] was “inactive”. In addition, the result in experiment [8] was inactive.
With `C[C@H](Cc1ccc(O)c(O)c1)[C@@H](C)Cc1ccc(O)c(O)c1`, the Potency entry in experiment [1], in [2], in [3], in experiment [4], in [9] and in [7] was “inactive” each time. Besides, the Potency in experiment [6] is 13.3 µM (active). Besides, the molecule was classed as inactive in experiment [10] and in experiment [8].
`O=C(N[C@H](CO)[C@H](O)c1ccc([N+](=O)[O-])cc1)C(Cl)Cl`: the Potency entry in experiment [1], in experiment [2], in [3], in [4], in experiment [5] and in [7] was “inactive” each time. For the same molecule, the call in experiment [10] and in experiment [8] was inactive.
With `C/C(=C\C(=O)OCCCCCCCCC(=O)O)C[C@@H]1OC[C@H](C[C@@H]2O[C@H]2[C@@H](C)[C@H](C)O)[C@@H](O)[C@H]1O`, the Potency result in [1], in [2], in experiment [3], in experiment [4], in experiment [5] and in [6] was “inactive” in each case. The Potency entry in experiment [9] and in experiment [7] was “inactive” each time. For the same molecule, the outcome in experiment [8] was inactive.
On to `CO[C@H]1C[C@H](O[C@H]2[C@H](C)[C@@H](O[C@@H]3O[C@H](C)C[C@H](N(C)C)[C@H]3O)[C@@H](C)C[C@]3(CO3)C(=O)[C@H](C)[C@@H](O)[C@@H](C)[C@@H](C)OC(=O)[C@@H]2C)O[C@@H](C)[C@@H]1O`, for which the Potency result in [1], in experiment [2], in experiment [3], in experiment [4], in [5] and in experiment [6] was “inactive” each time. Besides, the Potency result in experiment [9] and in experiment [7] was “inactive” throughout. Moreover, in experiment [8], the result was inactive.
In the case of `CN(C)CCC(O)(c1ccccc1)c1ccccc1Cl` (stereo unspecified), the Potency entry in experiment [1], in [2], in experiment [3], in experiment [4], in experiment [6] and in experiment [9] was “inactive” throughout. Further, the Potency result in [7] is “inactive”. Moreover, the molecule was called inactive in experiment [10] and in experiment [8].
For `COc1cc2c(cc1O)CCN[C@]21CS[C@@H]2c3c(OC(C)=O)c(C)c4c(c3[C@H](COC1=O)N1[C@@H]2[C@H]2c3c(cc(C)c(OC)c3O)C[C@@H]([C@@H]1O)N2C)OCO4`, the Potency was 8.4 nM (active) and 12.2 nM (active) in experiment [1]; “inactive and 243 nM (active)” in [2]; 0.0422 µM (active) in experiment [4]. Moreover, the Potency entry in [3], in [5], in experiment [9] and in [7] was “inactive” each time. The result in [10] and in [8] was inactive.
Consider `CO/N=C(\C(=O)N[C@@H]1C(=O)N2C(C(=O)O)=C(COC(C)=O)CS[C@H]12)c1csc(N)n1` (stereo in doubt), for which the Potency entry in experiment [1], in experiment [2], in [3], in experiment [4], in [5] and in [6] was “inactive” in each case. Besides, the Potency entry in [9] and in [7] was “inactive” each time. The molecule was called inactive in experiment [8].
Take `O=C[C@H](O)[C@@H](O)[C@@H](O)[C@H](O)CO`: the Potency result in experiment [1], in experiment [2], in experiment [3], in experiment [4], in [5] and in [9] was “inactive” in each case. Further, the Potency result in experiment [7] was “inactive”. Also, the outcome in experiment [10] and in experiment [8] was inactive.
As to `COc1cc([C@@H]2c3cc4c(cc3[C@@H](O[C@@H]3O[C@@H]5CO[C@@H](C)O[C@H]5[C@H](O)[C@H]3O)[C@H]3COC(=O)[C@H]23)OCO4)cc(OC)c1O`, the Potency in experiment [1] is 1.88 µM (active) and 761 nM (active). Moreover, the Potency result in experiment [2], in experiment [3], in experiment [4], in experiment [5], in experiment [9] and in experiment [7] was “inactive” throughout. Also, the call in experiment [10] and in experiment [8] was inactive.
In the case of `O=C(O)[C@@H]1C[C@H](CP(=O)(O)O)CCN1`, the Potency result in [1], in experiment [2], in [3], in [4], in experiment [5] and in experiment [6] was “inactive” in each case. Also, the Potency entry in experiment [9] and in experiment [7] was “inactive” each time. The molecule was called inactive in experiment [8].
For `CNCC(=O)N[C@@H](CCCN=C(N)N)C(=O)N[C@H](C(=O)N[C@@H](Cc1ccc(O)cc1)C(=O)N[C@H](C(=O)N[C@@H](Cc1cnc[nH]1)C(=O)N1CCC[C@H]1C(=O)N[C@@H](C)C(=O)O)C(C)C)C(C)C`, the Potency entry in experiment [1], in experiment [2], in experiment [3], in experiment [4], in [5] and in experiment [6] was “inactive” in each case. Besides, the Potency entry in [9] and in experiment [7] was “inactive” each time. Besides, the molecule was classed as inactive in [8].

The values are drawn from PubChem BioAssay (Tox21).
